Source: PubChem BioAssay
Values without a mark were called inactive. For part of these data: Results with a measured potency or affinity are listed apart. Active and inactive are the calls of the source. Unless noted, how the calls were made is not given here.

How the values were obtained:
[1] = antimalarial activity against Dd2 strain (AID 2302;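 active means growth inhibition above 50% at the single 2 µM test dose, taken to imply half-maximal potency below 2 µM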;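 further: 0% = DMSO untreated growth and 100% = chloroquine plus artemisinin killed control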); details: P. falciparum Dd2 in RBCs, LDH growth readout, 72 h; at 2 µM; hits give high values
[2] = HepG2 cytotoxicity, primary screen, cytotoxicity control for P. falciparum antimalarial project, cell-based, ATP luminescence (AID 2303;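 active means inhibition above 50%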;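 further: 0% = DMSO wells and 100% = digitonin-killed cells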); details: HepG2 viability, 24-48 h, at 10 µM, hits give high values
[3] = biological target: L-lactate dehydrogenase (Plasmodium falciparum (isolate CDC / Honduras)) (UniProt Q27743); assay: PfLDH activity inhibition – cell lysate, 3D7 strain, counter-screen for P. falciparum growth inhibition project (AID 2304);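 further: 0% = vehicle and 100% = reference inhibitor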; details: P. falciparum 3D7 crude extract, LDH APAD/NBT absorbance; at 2 µM; hits give high values
L-lactate dehydrogenase (Plasmodium falciparum (isolate CDC / Honduras)), sequence (Q27743 whole entry, looked up): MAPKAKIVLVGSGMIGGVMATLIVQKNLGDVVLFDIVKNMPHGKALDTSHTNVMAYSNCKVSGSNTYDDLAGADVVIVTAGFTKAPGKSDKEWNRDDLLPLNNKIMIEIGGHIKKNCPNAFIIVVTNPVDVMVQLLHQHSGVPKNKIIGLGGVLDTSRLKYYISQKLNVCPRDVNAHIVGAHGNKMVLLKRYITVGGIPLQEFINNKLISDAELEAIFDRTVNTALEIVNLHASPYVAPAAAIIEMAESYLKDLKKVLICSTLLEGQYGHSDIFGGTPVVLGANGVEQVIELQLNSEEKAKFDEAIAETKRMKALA

[4] = inhibition of 3D7 malaria parasite growth – strain 3D7 (AID 2306);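 further: 0% = DMSO wells and 100% = chloroquine plus artemisinin control wells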; details: P. falciparum 3D7 erythrocytic growth, LDH absorbance, 72 h; at 2 µM; hits give high values
[5] = biological target: Calcium-dependent protein kinase 1 (Plasmodium falciparum (isolate 3D7)) (UniProt P62344); assay: PfCDPK1 kinase inhibitors, biochemical, TCAMS library (AID 1159585; cut-off not given, nearly all actives have IC50 up to about 0.98 µM;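 further: inhibitors leave more ATP so luminescence rises with inhibition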); details: recombinant PfCDPK1, Kinase-Glo ATP depletion luminescence
Calcium-dependent protein kinase 1 (Plasmodium falciparum (isolate 3D7)), sequence (P62344 whole entry, looked up): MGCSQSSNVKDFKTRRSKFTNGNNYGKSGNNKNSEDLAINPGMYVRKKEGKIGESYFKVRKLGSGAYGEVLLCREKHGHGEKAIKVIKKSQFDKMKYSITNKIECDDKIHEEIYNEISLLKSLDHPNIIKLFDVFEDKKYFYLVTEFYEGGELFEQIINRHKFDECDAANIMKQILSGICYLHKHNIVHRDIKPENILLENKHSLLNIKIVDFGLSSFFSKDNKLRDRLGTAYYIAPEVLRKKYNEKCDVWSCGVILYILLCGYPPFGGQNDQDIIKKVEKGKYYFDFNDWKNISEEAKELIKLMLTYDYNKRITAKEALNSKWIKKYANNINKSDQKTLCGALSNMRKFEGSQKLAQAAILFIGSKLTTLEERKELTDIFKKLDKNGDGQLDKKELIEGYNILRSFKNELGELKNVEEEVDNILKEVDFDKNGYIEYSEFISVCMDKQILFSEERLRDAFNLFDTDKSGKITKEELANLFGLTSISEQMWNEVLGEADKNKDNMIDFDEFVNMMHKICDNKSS

[6] = biological target: Plasmodium falciparum protein kinase 6 (PK6, PF3D7_1337100) (UniProt Q8IDW1); assay: PfPK6 kinase inhibitors, biochemical, TCAMS library (AID 1159586); details: recombinant PfPK6, Kinase-Glo ATP depletion luminescence
Plasmodium falciparum protein kinase 6 (PK6, PF3D7_1337100), sequence (Q8IDW1 1-305): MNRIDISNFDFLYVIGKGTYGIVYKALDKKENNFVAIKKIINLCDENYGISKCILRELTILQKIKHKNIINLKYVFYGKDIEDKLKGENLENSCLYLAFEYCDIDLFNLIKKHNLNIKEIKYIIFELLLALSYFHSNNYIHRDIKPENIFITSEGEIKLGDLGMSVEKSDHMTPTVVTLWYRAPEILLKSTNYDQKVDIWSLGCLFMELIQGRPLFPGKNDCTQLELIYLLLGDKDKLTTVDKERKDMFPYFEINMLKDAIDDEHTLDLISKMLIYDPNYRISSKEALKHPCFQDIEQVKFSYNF

[7] = biological target: Protein kinase 7 (PK7), Plasmodium falciparum 3D7 (PF3D7_0213400) (UniProt Q7YTF7); assay: inhibition of Plasmodium PK7 catalytic activity – biochemical, TCAMS antimalarial set, Kinase-Glo luminescence (AID 1159587); details: recombinant PfPK7, Kinase-Glo ATP depletion luminescence
Protein kinase 7 (PK7), Plasmodium falciparum 3D7 (PF3D7_0213400), sequence (Q7YTF7 1-343): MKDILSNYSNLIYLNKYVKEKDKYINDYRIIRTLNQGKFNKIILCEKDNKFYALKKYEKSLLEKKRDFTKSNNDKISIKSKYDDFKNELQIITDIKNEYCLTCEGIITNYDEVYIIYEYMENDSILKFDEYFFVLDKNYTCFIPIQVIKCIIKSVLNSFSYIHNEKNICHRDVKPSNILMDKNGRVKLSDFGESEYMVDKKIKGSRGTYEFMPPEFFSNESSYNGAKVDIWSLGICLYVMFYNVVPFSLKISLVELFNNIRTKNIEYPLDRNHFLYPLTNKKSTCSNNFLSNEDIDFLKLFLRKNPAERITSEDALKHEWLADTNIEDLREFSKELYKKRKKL

[8] = biological target: Calcium-dependent protein kinase 4 (Plasmodium falciparum (isolate 3D7)) (UniProt Q8IBS5); assay: PfCDPK4 kinase inhibitors, biochemical, TCAMS library (AID 1159588; cut-off not given, nearly all actives have IC50 up to about 0.91 µM); details: recombinant PfCDPK4, Kinase-Glo ATP depletion luminescence
Calcium-dependent protein kinase 4 (Plasmodium falciparum (isolate 3D7)), sequence (Q8IBS5 whole entry, looked up): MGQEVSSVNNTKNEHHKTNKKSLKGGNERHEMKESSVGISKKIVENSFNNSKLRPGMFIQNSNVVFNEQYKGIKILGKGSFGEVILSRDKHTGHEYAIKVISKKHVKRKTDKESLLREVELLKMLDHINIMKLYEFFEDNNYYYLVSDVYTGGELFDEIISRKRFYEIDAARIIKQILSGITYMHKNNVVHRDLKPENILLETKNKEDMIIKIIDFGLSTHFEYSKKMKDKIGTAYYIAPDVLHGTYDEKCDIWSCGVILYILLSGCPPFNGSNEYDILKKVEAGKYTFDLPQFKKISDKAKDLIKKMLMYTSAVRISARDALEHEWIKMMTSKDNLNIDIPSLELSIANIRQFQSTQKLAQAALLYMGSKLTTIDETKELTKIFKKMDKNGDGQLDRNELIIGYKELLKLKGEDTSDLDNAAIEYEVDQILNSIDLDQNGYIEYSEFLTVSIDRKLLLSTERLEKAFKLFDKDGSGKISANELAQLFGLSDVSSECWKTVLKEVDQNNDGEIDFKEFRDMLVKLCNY

Row | Structure (SMILES) | growth inhibition [1] | inhibition [2] | inhibition [3] [%] | growth inhibition [4] | outcome [5] | outcome [6] | outcome [7] | outcome [8]
1 | CCCCN1CCN(CC(O)CNC(=O)Nc2ccc(Cl)cc2)CC1 (configuration not stated) | 99% (active) | 17% | -3 | 101% (active) | inactive | inactive | inactive | inactive
2 | Cc1nn(-c2cccc(C(F)(F)F)c2)c2sc(C(=O)NC3CCN(C(C)C)CC3)cc12 | 20% | 98% (active) | -4 | 94% (active) | inactive | inactive | inactive | inactive
3 | CCc1ccc(CN2CCC(NC(=O)c3ccc(-c4ccc(N(C)C)cc4)s3)CC2)cc1 | 44% | 52% (active) | -4 | 84% (active) | inactive | inactive | inactive | inactive
4 | Cc1ccccc1C(=O)Nc1cccc(-c2nc3ncccn3c2C)c1 | 94% (active) | -5% | 1 | 94% (active) | inactive | inactive | inactive | inactive
5 | COc1c(O)cc2oc(-c3ccc(O)cc3)cc(=O)c2c1O | 0% | 6% | -1 | 96% (active) | inactive | inactive | inactive | inactive
6 | Cc1ccc(-n2c(=O)c3cccnc3n2CC(=O)Nc2cccc(C)c2C)cc1 | 20% | 9% | -3 | 96% (active) | inactive | inactive | inactive | inactive
7 | CN(C)CCCNc1ncnc2c1[nH]c1ccc(Cl)cc12 | 3% | 2% | 2 | 99% (active) | inactive | inactive | inactive | inactive
8 | O=C(NC1CCN(CC2(c3ccccc3F)CCCC2)CC1)c1ccn[nH]1 | 91% (active) | -5% | -1 | 93% (active) | inactive | inactive | inactive | inactive
9 | O=C(Nc1ccc(C(F)(F)F)cc1)N[C@H]1CCN(CCCCCNC(=O)[C@@H]2C[C@H]2c2ccc(Cl)c(Cl)c2)C1 | -1% | 41% | -2 | 96% (active) | inactive | inactive | inactive | inactive
10 | COc1ccc(C(=O)CC(=O)c2ccc(OC)cc2OC)c(OC)c1 | -2% | 1% | 2 | 98% (active) | inactive | inactive | inactive | inactive
11 | CCOC(=O)NC1=NC(C)(C)N(OCCCOc2cc(Cl)c(Cl)cc2Cl)C(N)=N1 | 94% (active) | 63% (active) | -2 | 97% (active) | inactive | inactive | inactive | inactive
12 | CN(C)CCN(C)Cc1ccc(-c2ccc(NC(=O)c3cccc(C#N)c3)cc2)cc1 | 49% | 20% | 2 | 89% (active) | inactive | inactive | inactive | inactive
13 | COc1ccc2c(NN=Cc3cccnc3)cc(C)nc2c1 | 12% | -4% | -2 | 85% (active) | inactive | inactive | inactive | inactive
14 | c1ccc2c(c1)CN(CC1CC1)CC1(CCN(Cc3c[nH]c4cnccc34)CC1)O2 | 14% | 30% | -1 | 101% (active) | inactive | inactive | inactive | inactive
15 | CCCC(=O)c1cnc2c(Oc3cc(Cl)ncn3)cccc2c1Nc1ccccc1C | 85% (active) | 6% | 6 | 99% (active) | inactive | inactive | inactive | inactive
16 | COc1cc(C2C(Oc3ccccc3)C(=O)N2Cc2ccc(F)cc2)cc(OC)c1OC (configuration not stated) | 97% (active) | -2% | 4 | 100% (active) | inactive | inactive | inactive | inactive
17 | NC(=O)c1cc2nc(Nc3ccc(F)cc3)nc(NC3CCC3)c2[nH]1 | 102% (active) | 0% | 3 | 102% (active) | inactive | inactive | inactive | inactive
18 | CC(C)N1CCN(c2ccc(OCCCCN3CCN(c4cccc(Cl)c4Cl)CC3)c(C(F)(F)F)c2)CC1 | 28% | 64% (active) | 4 | 101% (active) | inactive | inactive | inactive | inactive
19 | CC(C)NCc1ccc(-c2cccc(CN3CCC(c4ccccc4)CC3)c2)c(C(=O)NCC2CCCCC2)c1 | 76% (active) | 42% | -5 | 98% (active) | inactive | inactive | inactive | inactive
20 | O=C(c1cc2nc3c(c(C(F)(F)F)n2n1)CCc1ccccc1-3)N1CCN2CCCC2C1 (configuration not stated) | 3% | -8% | 0 | 94% (active) | inactive | inactive | inactive | inactive

Row | Structure (SMILES) | growth inhibition [1] | inhibition [2] | inhibition [3] [%] | growth inhibition [4] | outcome [5] | outcome [6] | outcome [7] | outcome [8]
21 | CC(C)Nc1cc(C(=O)N[C@@H](Cc2ccccc2)[C@H](O)CNCc2cccc(C(F)(F)F)c2)c(F)c(N2CCCCS2(=O)=O)c1 | 78% (active) | -5% | -2 | 93% (active) | inactive | inactive | inactive | inactive
22 | c1ccc(CN2CCC(NCc3ccccc3-c3cccc(CNCc4ccc5c(c4)OCO5)c3)CC2)cc1 | 69% (active) | 37% | 4 | 102% (active) | inactive | inactive | inactive | inactive
23 | COc1cc(CNCCCCCCNCc2cc(OC)c(OC)c3ccccc23)c2ccccc2c1OC | 100% (active) | 100% (active) | -1 | 100% (active) | inactive | inactive | inactive | inactive
24 | Fc1ccccc1COc1ccc(Nc2ncnc3ccc(-c4nnc(C(F)(F)F)o4)cc23)cc1Cl | 46% | 7% | 4 | 100% (active) | inactive | inactive | inactive | inactive
25 | Cc1cc(N(C)C)nc(Nc2ccc(NC(=O)c3c(F)cccc3F)cc2)n1 | 45% | 50% (active) | -1 | 94% (active) | inactive | inactive | inactive | inactive
26 | Nc1c(Cl)cc(C(O)CNCCCCCCCCCc2ccccn2)cc1Cl (configuration not stated) | 83% (active) | 9% | 2 | 98% (active) | inactive | inactive | inactive | inactive
27 | O=C(Nc1cccc(-c2cccc(-c3nc4ccc(C(F)(F)F)cc4[nH]3)c2)c1)c1ccncc1 | 61% (active) | 52% (active) | 4 | 101% (active) | inactive | inactive | inactive | inactive
28 | COc1nc2c(N3CCN(CCNCc4ccc5c(n4)NC(=O)CO5)CC3)ccnc2cc1F | 9% | 18% | -2 | 101% (active) | inactive | inactive | inactive | inactive
29 | FC(F)(F)c1cccc(CNC2CCN(CC3CCCCC3)CC2)c1 | 12% | 0% | 0 | 101% (active) | inactive | inactive | inactive | inactive
30 | OC(CNCc1ccccc1OCc1ccccc1)c1cc(C(F)(F)F)cc(C(F)(F)F)c1 (configuration not stated) | 99% (active) | 3% | 3 | 100% (active) | inactive | inactive | inactive | inactive
31 | N#Cc1cccc(NC(=O)Nc2ccc3c(c2)CCN(C2CCC2)CC3)c1 | 26% | 22% | -3 | 91% (active) | inactive | inactive | inactive | inactive
32 | CCN(CC)C(=O)c1cnc(-c2ccccc2)nc1Oc1cccc(Cl)c1 | 40% | -7% | -3 | 92% (active) | inactive | inactive | inactive | inactive
33 | CCC(CC)(Cc1ccccc1)NC(=O)[C@H](CC(C)C)Nc1ccc(C#N)c2ccccc12 | 73% (active) | 57% (active) | -1 | 90% (active) | inactive | inactive | inactive | inactive
34 | O=C(c1ccc(Cl)cc1)N1CCCC(C(=O)N(Cc2nnc(-c3ccccc3Cl)o2)C2CC2)C1 (configuration not stated) | 96% (active) | 10% | 0 | 95% (active) | inactive | inactive | inactive | inactive
35 | CC(C)NCc1ccc(-c2ccc(CN3CCCC(c4ccccc4)C3)cc2)c(C(=O)NC2Cc3ccccc3C2)c1 (configuration not stated) | 64% (active) | 41% | 3 | 96% (active) | inactive | inactive | inactive | inactive
36 | Cc1c(N=O)cc(C(C)(C)C)c(O)c1C(=O)Nc1ccc([N+](=O)[O-])cc1Cl | 98% (active) | 72% (active) | 1 | 100% (active) | inactive | inactive | inactive | inactive
37 | Cc1sc(N2CCN(C)CC2)nc1C(=O)Nc1ccc(F)cc1C(F)(F)F | 63% (active) | 7% | 4 | 92% (active) | inactive | inactive | inactive | inactive
38 | FC(F)(F)CNc1nc(Nc2ccc3ncccc3c2)nc2[nH]ccc12 | 83% (active) | 37% | 0 | 87% (active) | inactive | inactive | inactive | inactive
39 | Cc1cc(N(C)CCCN(C)C)nc(Nc2ccc(Br)cc2)n1 | 84% (active) | 4% | 1 | 100% (active) | inactive | inactive | inactive | inactive
